# Reference: PubChem BioAssay
# Active and inactive are the calls of the source. Unless noted, no rule for the calls is given here.
# Legend:
# [1] = system: Wnt5a (protein binding on small-molecule microarray); test: Wnt5a binders on small-molecule microarray, primary screen, biophysical, 635/667 nm fluorescence (AID 1142); details: 635 nm fluorescence, higher = more signal;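 also: fluorescence read at 667 nm with signal to noise per printed feature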
# [2] = cell viability in Huh7 cells, primary screen, cytotoxicity control for HCV replication inhibitor project, CellTiter-Glo luminescence, basal, 48 h (AID 1143); details: Huh7 HCV replicon, higher = more signal, called active from +8 up or from −8 down;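 also: Huh7 hepatoma cells carrying a hepatitis C replication reporter with no stimulus; test concentration not given here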
# [3] = P. aeruginosa biofilm formation inhibitors, primary screen, PAO1 strain, BacTiter-Glo luminescence, LB-PBS (AID 1144); details: 12 h, higher = more signal
# [4] = CREB reporter modulators without forskolin, primary screen, cell-based, PC12, CRE-LacZ reporter, unstimulated (AID 1145); details: no forskolin, luminescence, 4.5 h, higher = more signal, called active from +8 up or from −8 down
# [5] = CREB reporter modulators under forskolin, primary screen, cell-based, PC12, CRE-LacZ reporter, forskolin-stimulated (AID 1146); details: luminescence, 4.5 h, higher = more signal, called active from +8 up or from −8 down;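 also: PC12 cells with 6xCRE LacZ reporter stimulated by forskolin 10 µM; beta-galactosidase reporter signal reflecting CREB driven transcription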
# [6] = target: Streptavidin (Streptomyces avidinii) (UniProt P22629); test: streptavidin binders on small-molecule microarray, primary screen, artefact control for SMM compound annotation, biophysical, 635/667 nm fluorescence (AID 1147); details: streptavidin binding, higher = more signal;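 also: signal reflects streptavidin binding to arrayed compounds as a control protein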
# [7] = small-molecule binders of probe aInhba, primary screen, biochemical, small-molecule microarray, 635/667 nm fluorescence (AID 1148); details: higher = more signal;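 also: score merges 667nm spot fluorescence with signal-to-noise for antibody binding to printed compounds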
# [8] = target: Torsin-1A (Homo sapiens) (UniProt O14656); test: torsin A binders from cell lysate, primary screen, small-molecule microarray, wild-type, 635/667 nm (AID 1149); details: COS7 hTOR1A-WT lysate, 635 nm fluorescence, higher = more signal
# [9] = target: Torsin-1A (Homo sapiens) (UniProt O14656); test: small-molecule binders of mutant TOR1A in lysate, primary screen, cell lysate, small-molecule microarray, COS7 lysate, 635/667 nm fluorescence (AID 1150); details: COS7 hTOR1A mutant lysate, 635 nm fluorescence, higher = more signal;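 also: score pools 667 nm emission and signal to noise measuring lysate protein binding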
# [10] = system: Sonic hedgehog protein (Shh); test: small-molecule binders of Shh protein, primary screen, biochemical, small-molecule microarray, 635/667 nm fluorescence (AID 1151); details: small-molecule microarray binding, 635 nm fluorescence; higher = more signal;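 also: Shh protein binding to compounds spotted on small-molecule microarray slides; score combines spot fluorescence intensity with signal-to-noise across triplicate slides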
# [11] = E. coli DRC41 culture turbidity changes, primary screen, E. coli filamentation inducer project, strain DRC41, OD650, 48 h (AID 1152);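 also: E. coli MC1000 strain DRC41 lacking acrAB efflux pump and sulA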; details: E. coli DRC41 (acrAB sulA), higher = more signal, called active from +8 up or from −8 down
# [12] = small-molecule binders of probe aLefty1, primary screen, biochemical, small-molecule microarray, 635/667 nm fluorescence (AID 1153); details: higher = more signal;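 also: score merges spot fluorescence with signal-to-noise ratio from the scanned slide images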
# [13] = PSAC antagonists in infected red cells, primary screen, cell-based, P. falciparum Indochina, OD700, 1 h (AID 1154); details: P. falciparum Indochina infected RBC osmotic lysis, higher = more signal, called active from +8 up or from −8 down
# [14] = PSAC antagonists in infected red cells, primary screen, cell-based, P. falciparum Indochina, OD700, 2 h (AID 1155);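 also: lysis reports solute entry through the parasite surface anion channel PSAC; channel blockers reduce lysis of infected cells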; details: P. falciparum Indochina infected erythrocytes, osmotic lysis OD700; higher = more signal, called active from +8 up or from −8 down
# [15] = osmotic lysis modulators in infected erythrocytes, primary screen, PSAC antagonist project, cell-based, P. falciparum Indochina, OD700, 3 h (AID 1156); details: higher = more signal, called active from +8 up or from −8 down
# [16] = PSAC antagonists in infected red cells, primary screen, cell-based, P. falciparum Indochina, OD700, 18 h (AID 1157); details: P. falciparum Indochina infected erythrocytes, osmotic lysis OD700, 18 h; higher = more signal, called active from +8 up or from −8 down
# [17] = modulators of S6 phosphorylation in cells, primary screen, cell-based, A549, cytoblot, luminescence, serum-stimulated (AID 1158); details: A549 phospho-S6 cytoblot, 5 h, higher = more signal;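 also: serum-stimulated A549 lung adenocarcinoma cells; signal is phosphorylated S6 detected by cytoblot immunostaining with HRP secondary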
# [18] = target: NADPH oxidase 2 (Homo sapiens) (UniProt P04839); test: NOX2-dependent H2O2 signal modulators, primary screen, NOX inhibitor project, cell-based, HEK293-NOX2, PMA-stimulated, Amplex Red fluorescence (AID 1159); details: 45 min, higher = more signal, called active from +8 up or from −8 down; also: test concentration not given here
# [19] = target: NADPH oxidase 4 (Homo sapiens) (UniProt Q9NPH5); test: NOX4-dependent H2O2 signal modulators, primary screen, NOX inhibitor project, cell-based, HEK293-NOX4, tetracycline-induced, Amplex Red fluorescence (AID 1160); details: 45 min, higher = more signal, called active from +8 up or from −8 down
# [20] = target: NADPH oxidase 5 (Homo sapiens) (UniProt Q96PH1); test: NOX5-dependent H2O2 signal modulators, primary screen, NOX inhibitor project, cell-based, HEK293-NOX5, Amplex Red fluorescence (AID 1161); details: HEK293-NOX5, ionomycin, 45 min, higher = more signal
# Sequence of NADPH oxidase 5 (Homo sapiens) (Q96PH1 whole entry, looked up): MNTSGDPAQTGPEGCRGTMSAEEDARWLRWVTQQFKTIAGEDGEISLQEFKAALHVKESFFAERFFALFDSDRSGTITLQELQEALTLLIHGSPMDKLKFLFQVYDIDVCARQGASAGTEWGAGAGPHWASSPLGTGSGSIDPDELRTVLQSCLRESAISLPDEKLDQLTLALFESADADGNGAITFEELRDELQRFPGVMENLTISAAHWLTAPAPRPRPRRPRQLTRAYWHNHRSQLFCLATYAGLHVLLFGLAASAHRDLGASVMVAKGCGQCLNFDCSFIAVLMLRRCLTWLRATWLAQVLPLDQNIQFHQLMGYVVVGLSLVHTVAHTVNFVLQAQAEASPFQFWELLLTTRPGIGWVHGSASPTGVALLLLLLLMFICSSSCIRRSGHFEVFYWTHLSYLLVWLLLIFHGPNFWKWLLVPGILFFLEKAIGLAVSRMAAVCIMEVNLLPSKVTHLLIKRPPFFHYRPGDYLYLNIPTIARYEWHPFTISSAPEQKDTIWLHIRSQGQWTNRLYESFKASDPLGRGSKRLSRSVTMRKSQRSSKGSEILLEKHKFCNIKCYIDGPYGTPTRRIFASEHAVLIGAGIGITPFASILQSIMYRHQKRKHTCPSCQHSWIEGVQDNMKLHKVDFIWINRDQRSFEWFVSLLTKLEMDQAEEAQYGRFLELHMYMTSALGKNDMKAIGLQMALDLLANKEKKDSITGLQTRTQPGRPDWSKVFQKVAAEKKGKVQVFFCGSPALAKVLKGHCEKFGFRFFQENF
# Sequence of NADPH oxidase 4 (Homo sapiens) (Q9NPH5 whole entry, looked up): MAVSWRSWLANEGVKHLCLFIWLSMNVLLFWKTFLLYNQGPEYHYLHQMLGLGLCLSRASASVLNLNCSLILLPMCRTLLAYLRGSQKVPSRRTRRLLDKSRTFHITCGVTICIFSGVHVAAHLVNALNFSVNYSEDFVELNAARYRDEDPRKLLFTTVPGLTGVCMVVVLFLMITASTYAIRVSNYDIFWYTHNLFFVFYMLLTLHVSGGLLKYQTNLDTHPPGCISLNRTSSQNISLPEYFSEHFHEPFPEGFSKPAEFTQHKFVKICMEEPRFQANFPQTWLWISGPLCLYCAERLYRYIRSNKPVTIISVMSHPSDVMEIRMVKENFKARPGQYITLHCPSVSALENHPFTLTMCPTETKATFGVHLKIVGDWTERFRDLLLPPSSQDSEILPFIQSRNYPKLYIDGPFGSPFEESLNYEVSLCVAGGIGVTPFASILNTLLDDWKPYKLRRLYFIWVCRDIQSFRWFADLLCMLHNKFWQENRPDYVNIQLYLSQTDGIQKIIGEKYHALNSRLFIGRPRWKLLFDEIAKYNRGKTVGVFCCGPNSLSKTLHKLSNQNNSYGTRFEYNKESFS
# Sequence of Streptavidin (Streptomyces avidinii) (P22629 whole entry, looked up): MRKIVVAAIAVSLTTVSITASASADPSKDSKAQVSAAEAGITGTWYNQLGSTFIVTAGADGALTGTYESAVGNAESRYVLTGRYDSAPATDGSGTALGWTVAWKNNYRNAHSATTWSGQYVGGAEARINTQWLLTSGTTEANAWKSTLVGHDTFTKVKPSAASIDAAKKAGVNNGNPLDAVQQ
# Sequence of NADPH oxidase 2 (Homo sapiens) (P04839 whole entry, looked up): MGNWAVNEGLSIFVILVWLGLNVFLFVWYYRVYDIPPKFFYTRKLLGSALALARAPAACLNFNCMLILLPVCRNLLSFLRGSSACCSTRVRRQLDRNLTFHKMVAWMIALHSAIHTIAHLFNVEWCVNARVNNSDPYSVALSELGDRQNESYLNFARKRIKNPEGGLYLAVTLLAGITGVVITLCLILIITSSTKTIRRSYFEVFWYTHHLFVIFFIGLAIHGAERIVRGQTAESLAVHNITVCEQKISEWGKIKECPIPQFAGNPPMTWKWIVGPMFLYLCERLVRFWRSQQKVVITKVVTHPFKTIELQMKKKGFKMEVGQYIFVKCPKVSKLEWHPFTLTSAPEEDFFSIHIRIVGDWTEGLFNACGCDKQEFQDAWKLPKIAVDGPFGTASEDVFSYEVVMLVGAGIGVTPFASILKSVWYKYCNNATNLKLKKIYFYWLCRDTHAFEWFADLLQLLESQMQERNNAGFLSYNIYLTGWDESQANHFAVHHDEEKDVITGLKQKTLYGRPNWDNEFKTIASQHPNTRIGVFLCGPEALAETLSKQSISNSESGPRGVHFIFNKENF
# Sequence of Torsin-1A (Homo sapiens) (O14656 whole entry, looked up): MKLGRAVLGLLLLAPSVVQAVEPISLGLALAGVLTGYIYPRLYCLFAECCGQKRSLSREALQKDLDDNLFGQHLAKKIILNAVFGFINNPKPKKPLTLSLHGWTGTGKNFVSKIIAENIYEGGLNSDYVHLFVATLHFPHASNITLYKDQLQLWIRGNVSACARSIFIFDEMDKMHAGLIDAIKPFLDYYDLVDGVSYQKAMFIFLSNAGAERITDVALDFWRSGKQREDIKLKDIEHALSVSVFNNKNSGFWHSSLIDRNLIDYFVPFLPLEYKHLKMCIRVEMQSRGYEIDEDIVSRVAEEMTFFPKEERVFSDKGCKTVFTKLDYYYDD
SMILES,composite z-score [1],z-score [2],z-score [3],z-score [4],z-score [5],composite z-score [6],composite z-score [7],composite z-score [8],composite z-score [9],composite z-score [10],z-score [11],composite z-score [12],z-score [13],z-score [14],z-score [15],z-score [16],z-score [17],z-score [18],z-score [19],z-score [20]
CO[C@H](C1CCCCC1)[C@H](C)C=CCC(=O)OCCCc1ccccc1,-0.125,0.419 (inactive),-0.294 (inactive),0.248 (inactive),-0.468 (inactive),0.203,-0.416,0.113,0.171,-0.057,0.101 (inactive),-0.194,1.56 (inactive),0.726 (inactive),-1.17 (inactive),0.22 (inactive),-0.285,0.435 (inactive),-3.56 (inactive),-2.56
CCc1cc2c(nc1CC)CCN(CCC(C)=NO[C@H](C)c1cn([C@@H]3COC[C@H]3O)nn1)C2,-0.0763,0.401 (inactive),1.7 (inactive),0.238 (inactive),-0.183 (inactive),0.383,-0.0963,0.161,0.292,0.282,0.211 (inactive),0.199,1.34 (inactive),0.72 (inactive),0.322 (inactive),0.367 (inactive),-0.656,-0.539 (inactive),-0.138 (inactive),0.779
C#CCCCON=C1C[C@@H](O)[C@@H](O)[C@@H]2[C@@H]3C(=O)N(C(C)(C)C)C(=O)[C@@H]3CC[C@@H]12,0.0416,0.536 (inactive),0.945 (inactive),0.785 (inactive),0.262 (inactive),0.0462,-0.0762,-0.196,0.348,-1.22,-0.441 (inactive),0.308,3.54 (inactive),1.28 (inactive),0.158 (inactive),0.305 (inactive),0.929,0.934 (inactive),1.27 (inactive),-0.106
CCCCC#C[C@@H]1C=C[C@H](Oc2cc(OC)c(OC)c(OC)c2)[C@@H](COC(=O)OCC)O1,-0.282,-0.721 (inactive),-0.264 (inactive),2 (inactive),-0.684 (inactive),-0.523,-0.173,-0.0251,-0.361,0.375,0.525 (inactive),-0.147,8.03 (active),0.673 (inactive),-0.172 (inactive),0.0018 (inactive),-0.153,-1.82 (inactive),0.215 (inactive),-2.66
CC(=O)OC[C@H]1OC(ON=CC[C@@H]2C=C[C@H](OC(C)=O)[C@@H](COC(C)=O)O2)[C@H](OC(C)=O)[C@@H](OC(C)=O)[C@@H]1OC(C)=O (stereo not given in full),0.066,-0.697 (inactive),-0.133 (inactive),0.327 (inactive),0.915 (inactive),0.559,-0.126,0.37,0.877,-0.499,-0.0016 (inactive),0.315,0.202 (inactive),0.0995 (inactive),0.153 (inactive),0.22 (inactive),-0.999,0.00176 (inactive),0.186 (inactive),0.0378
Cn1c(=O)n2n(c1=O)[C@H]1[C@H](O)[C@@H]3O[C@@H]3C(=O)[C@H]1CC2,0.0242,0.0801 (inactive),0.0513 (inactive),-1.29 (inactive),-0.69 (inactive),0.924,-0.041,0.961,0.198,0.537,0.498 (inactive),-0.0984,-0.259 (inactive),-0.0607 (inactive),-0.596 (inactive),0.18 (inactive),-0.0231,-1.2 (inactive),0.171 (inactive),0.888
CO[C@H]1COC(=O)CC=C[C@@H](C)[C@H](NS(=O)(=O)c2ccc(C)cc2)COC(=O)CCC[C@@H]1C,0.118,-0.279 (inactive),-0.365 (inactive),-1.13 (inactive),-0.198 (inactive),0.439,-0.239,0.815,0.819,0.417,-0.643 (inactive),-0.062,-0.669 (inactive),-1.56 (inactive),-0.883 (inactive),-1.62 (inactive),-0.56,-0.255 (inactive),0.987 (inactive),0.428
C#CCCCON=C1C[C@@H](O)[C@@H](O)[C@@H]2[C@@H]3C(=O)N(c4ccc(F)cc4F)C(=O)[C@@H]3CC[C@H]12,0.166,-1.71 (inactive),-0.203 (inactive),-0.475 (inactive),0.278 (inactive),-0.222,-0.183,0.696,1.31,0.782,-1.41 (inactive),-0.193,1.04 (inactive),-1.22 (inactive),1.13 (inactive),-1.41 (inactive),0.27,-0.76 (inactive),0.615 (inactive),0.306
